{"source": "the supplement of paper PMC12632987"}
{"target": "T1, USP38, Q8NB14", "T1 chain": "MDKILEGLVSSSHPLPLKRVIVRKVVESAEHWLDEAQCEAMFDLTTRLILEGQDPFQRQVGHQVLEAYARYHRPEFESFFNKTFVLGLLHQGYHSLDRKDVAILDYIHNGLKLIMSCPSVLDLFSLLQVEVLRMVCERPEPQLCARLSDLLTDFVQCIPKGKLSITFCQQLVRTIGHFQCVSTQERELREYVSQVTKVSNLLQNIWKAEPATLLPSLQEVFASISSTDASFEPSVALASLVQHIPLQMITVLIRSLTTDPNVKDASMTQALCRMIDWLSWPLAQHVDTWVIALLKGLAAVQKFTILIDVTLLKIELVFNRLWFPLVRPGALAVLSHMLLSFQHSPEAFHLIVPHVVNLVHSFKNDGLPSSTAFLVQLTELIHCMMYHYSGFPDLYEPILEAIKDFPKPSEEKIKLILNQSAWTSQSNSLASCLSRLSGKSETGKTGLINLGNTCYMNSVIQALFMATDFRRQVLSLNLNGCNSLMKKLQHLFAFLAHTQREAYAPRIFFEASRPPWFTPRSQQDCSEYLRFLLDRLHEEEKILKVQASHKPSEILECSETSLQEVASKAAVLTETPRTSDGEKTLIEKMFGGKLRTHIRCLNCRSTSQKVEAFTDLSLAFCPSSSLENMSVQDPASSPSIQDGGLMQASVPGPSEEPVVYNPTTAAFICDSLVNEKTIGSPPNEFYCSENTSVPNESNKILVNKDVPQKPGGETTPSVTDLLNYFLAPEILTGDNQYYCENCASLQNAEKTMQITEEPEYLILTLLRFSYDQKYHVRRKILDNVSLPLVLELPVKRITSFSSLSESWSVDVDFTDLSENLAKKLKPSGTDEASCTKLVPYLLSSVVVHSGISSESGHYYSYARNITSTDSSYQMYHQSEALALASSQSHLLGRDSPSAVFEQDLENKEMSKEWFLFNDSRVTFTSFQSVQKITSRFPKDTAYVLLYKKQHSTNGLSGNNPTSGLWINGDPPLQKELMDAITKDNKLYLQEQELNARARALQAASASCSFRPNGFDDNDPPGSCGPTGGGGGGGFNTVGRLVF", "assay": "median log2 fold change of GCK-ALFA target abundance (FLAG IP / Myc IP barcode read proportion) (log2 ratio); each designed protein is fused to an ALFA-tag nanobody in HEK293 cells to bring the named protein to FLAG-tagged glucokinase (GCK); Myc marks an untargeted standard; higher = target protein stabilised (more abundant)", "settings": "target protein: 3xFLAG-MCP-GCK-ALFA reporter; HEK293 landing pad (RPLP)", "how_it_was_run": "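Binders fused to an ALFA nanobody were recombined as a library into HEK293 landing-pad cells, which were induced with 2 μg mL^−1 doxycycline and then transfected to express a FLAG-tagged target and a Myc-tagged standard. After 48 h, circular RNA barcodes recovered by anti-FLAG and anti-Myc immunoprecipitation of lysates were reverse transcribed, amplified and sequenced. Each binder's target abundance is the median log2 ratio of FLAG to Myc barcode read proportions, from barcodes present at ≥10^−7 in both replicates, binders carrying ≥3 barcodes per replicate, a 10^−6 pseudocount and pooled replicates.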"}
{"binder": "usp_38_diff_out_18_28_417 (protein) MLEERRERLKEMEKEADELIDKYNEAATKGFLYYHEHPEAEEVLEAVDKLSDAVGAAAAAVNEMRENIEDEEAFKKEEEKFKEYKKEAEKYLEELEKLIA", "median log2 fold change": -0.307}
{"binder": "usp_38_diff_out_18_28_422 (protein) SLAERRALIEELKKEADELIDEYTELATEAFLAYHENPDAEELLAAADALSDAVGAAAAAVREMREHLEDEAKVEAYTKEFKAQKKEAKEKAKELKKLLA", "median log2 fold change": -0.0738}
{"binder": "usp_38_diff_out_18_28_425 (protein) MREEVERRIAELEARADALIDRAEEVSTKAFLAYSEDPSSEELLKKNDELWDAVGAAAAAVREMRENRDDPEAVAREEERFREAAARAEALIKEIEKLIK", "median log2 fold change": -0.0591}
{"binder": "usp_38_diff_out_18_28_430 (protein) AEEEIKAKIEAAEKEMDKLIDEYVKVAEEAFLKLDESDKGEELEEAINKMADALGKAAAAVNEMRRNRDDPAAVEAELEKFKKAKKEAEEYIKKIKELLK", "median log2 fold change": -0.244}
{"binder": "usp_38_diff_out_18_28_413 (protein) MREENRKRIEEMEKKADELIDEANEVATEGYLKYADDPSNEELLKAIRELMDAVGEAAAAVREARENIDDPEKVEEEEKRFEEAYEKAKKKIKEVKELIK", "median log2 fold change": -0.0716}
{"binder": "usp_38_diff_out_18_28_427 (protein) ALAANQATIEKARAEADKLIDESNKILTEAYLAYHEDPSSKELLEAAKKLSDALGKAAQAVNDMRAHRHDAAAVAKHAKEFEKAAKEAKKAIEEIKKLLK", "median log2 fold change": -0.128}
{"binder": "usp_38_diff_out_18_28_416 (protein) MMKEIEEKIEKLEKEADELIDKATEAMTKGFLKINEDPNSEELIEAINKLSDAVGKAAHAVNLARRNKNNPEAVEKYEKEFEKAKKEAEKELKKLEELIK", "median log2 fold change": -0.28}
{"binder": "usp_38_diff_out_18_28_420 (protein) MKEERLKKLEELEKRADALIDEYNELATKGFLKYHDDPSATEVLEAVNKLSDAVGAAAAAVNAMKENIDNEEAFEAEYKKFEEEEAKAKEYAEELKKLIA", "median log2 fold change": 0.326}
{"binder": "usp_38_diff_out_18_28_428 (protein) SQEEIQKLIEENRKKTDELIDEANKVATEAYLAYHDNPEATELLEAVDKLWDALGKAAQAVNEMRENRDDPEKVKKEAAKFEEAAKKAEEYIKKIKELIA", "median log2 fold change": 0.0104}
{"binder": "usp_38_diff_out_18_28_424 (protein) MAAEIQARIDAAKARADALIDEVEKVSTEAFLKYSEDPSMEELLEADRKLWDAAGTAAAAVRAMREHRDDPAAVDAELAVFEKAAAEAEKLIKEIKELIK", "median log2 fold change": 0.0788}
{"binder": "usp_38_diff_out_18_28_421 (protein) MREERRKRIEELEKEADELIDEYEKLAREAFLYYHENPEAEEVLEAARRLGDAVGKAAAAVNEMKENIDDEEKFEEYEEEFKRYKAEAKEYAEELKKLLA", "median log2 fold change": -0.848}
{"binder": "usp_38_diff_out_18_28_429 (protein) SMEEIKKKIEEAEKEADALIDEANEVATQGFLAYHENPEKTELLEAVNELWDALGKAAQAVNDMRENKNNPEKVEKELKKFKEAAKAAKEKIAKIKELIA", "median log2 fold change": -0.434}
{"binder": "usp_38_diff_out_18_28_426 (protein) MLEENKKKIEKAKEEADKLIDEANKVATEGFLKYSENPENEELLKKINELWDAVGKAAQAVNDMRENIEDEEAVEKNLKKFEEAKKEAEKLIEELKKLIE", "median log2 fold change": 0.0382}
{"binder": "usp_38_diff_out_18_28_419 (protein) MLEERQKKIEKLQKEADELIDKYTEAAEKGFLKYHEDPSAEEVLEAIKELSDHVGAAAAAVNEMKENIENEEKFEEELKKFKEHKKKALEALEKLKKLLA", "median log2 fold change": 0.0382}
{"binder": "usp_38_diff_out_18_28_415 (protein) MLEENRKKIEEAKKEADELIDKANKVATEGFLKYSEDPSNEELLKAVNELLDYVGKAAAAVVEMRENINDPEAVEEQLKKFKEAKEKAEKAIEEVKKLIA", "median log2 fold change": 0.333}
{"binder": "usp_38_diff_out_18_28_414 (protein) MLEENKKKIEEMKKEADELIDKANEVMTQGYLAYADDPSNEELLKAIRELGDAVGAAAAAVREARENIENPEKVEKEKKKFEEAKKAAEEKIEEVKKLIA", "median log2 fold change": 0.143}
